# Screening data: PubChem, National Center for Advancing Translational Sciences (NCATS)
# Eya2 inh = inhibitors of human Eya2 phosphatase activity | O00167 | recombinant Eya2, OMFP fluorescence dephosphorylation (OMFP is methylfluorescein phosphate) | Potency, µM (doses to about 76.9 µM), for inactives: at the highest dose activity, negative = inhibition, most hits filed as inhibitors | 330,000 compounds, 0.006% hits; note: potency is the fitted concentration of half-maximal effect
#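 Eya2 protein (added as 0.2 uM solution) was preincubated with compound for 10 min at ambient temperature in 50 mM HEPES pH 7.5, 50 mM NaCl, 5 uM MgCl2, 0.05% BSA, 1 mM DTT. OMFP (added at 50 uM) then reacted 10 min; fluorescence read at 485/525 nm.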
# L3MBTL1 block = inhibitors of human L3MBTL1. Q9Y468. AlphaScreen L3MBTL1–H3K9me1 peptide binding. Potency, µM (doses to about 57.1 µM), inactives show at the top dose activity, negative = inhibition, most hits filed as inhibitors. 230,000 compounds, 0.66% hits; note: potency is the fitted concentration of half-maximal effect; nearly all actives have a fitted effect of over 60% in size
# Target sequence (Q9Y468 whole entry, looked up): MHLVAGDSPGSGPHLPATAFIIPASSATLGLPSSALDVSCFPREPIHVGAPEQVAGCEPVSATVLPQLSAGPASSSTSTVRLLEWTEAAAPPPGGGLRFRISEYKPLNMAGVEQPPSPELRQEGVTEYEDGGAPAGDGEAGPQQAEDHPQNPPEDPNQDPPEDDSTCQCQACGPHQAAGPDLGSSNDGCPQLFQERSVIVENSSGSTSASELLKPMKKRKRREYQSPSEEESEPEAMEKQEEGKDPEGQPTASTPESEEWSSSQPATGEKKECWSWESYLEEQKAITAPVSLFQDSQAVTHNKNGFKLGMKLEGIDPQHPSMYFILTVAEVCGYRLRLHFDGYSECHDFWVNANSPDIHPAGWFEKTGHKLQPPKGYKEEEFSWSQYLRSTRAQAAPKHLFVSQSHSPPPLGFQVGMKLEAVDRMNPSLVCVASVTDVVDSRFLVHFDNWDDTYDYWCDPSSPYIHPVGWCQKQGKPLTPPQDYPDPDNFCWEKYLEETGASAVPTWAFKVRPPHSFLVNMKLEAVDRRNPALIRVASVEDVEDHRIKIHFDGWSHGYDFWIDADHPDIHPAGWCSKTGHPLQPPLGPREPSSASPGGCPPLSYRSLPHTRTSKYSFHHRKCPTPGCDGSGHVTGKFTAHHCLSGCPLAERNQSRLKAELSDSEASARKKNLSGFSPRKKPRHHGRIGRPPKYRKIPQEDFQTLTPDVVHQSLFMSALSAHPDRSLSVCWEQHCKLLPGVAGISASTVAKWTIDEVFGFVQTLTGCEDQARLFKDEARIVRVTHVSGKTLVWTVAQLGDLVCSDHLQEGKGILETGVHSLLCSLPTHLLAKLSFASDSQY
#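 AlphaScreen proximity signal between nickel-chelate acceptor and streptavidin donor beads (final 10 ug/mL) reports binding of 50 nM L3MBTL1 to 75 nM biotin-H3 K9me1 peptide; complex incubated with compounds 30 min at room temperature; cefsulodin titration as control.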
# Six1-Eya2 blk = inhibitors of human Six1/Eya2 interaction; 360,000 compounds, 0.56% hits; AID 651725; AlphaScreen GST-Six1/His-Eya2 binding, biochemical; active compounds read low; Q15475+O00167; activity change, % (concentration not given with the values); in the data active = activity change below about -65%; inconclusive = mostly about -30% to -63%
#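 GST-Six1 + His-Eya2 (5X stock: 250/500 nM); Tris pH 8.0, 300 mM NaCl, 0.05% BSA, 0.02% Tween 20; GSH donor/Ni acceptor beads; 1 h 37 °C dark; AlphaScreen readout.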
# CtBP-E1A blk = CtBP/E1A binding inhibition; AlphaScreen GST-E1A/His-CtBP binding, 1536-well; active compounds read low; activity change, % (concentration not given with the values); 340,000 compounds, 0.49% hits; AID 651724; in the data active = activity change below about -65%; inconclusive = mostly about -30% to -63%
#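 In 5 uL wells, 23 nL compound meets equimolar GST-E1A and His-CtBP (5X stock 125 nM each) for 2 h, 37 °C. Beads (5X, 50 ug/mL) then 1 h, 37 °C, dark.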
# B2AR arrestin = agonists driving beta-arrestin recruitment to human beta2-adrenergic receptor | P07550 | beta-arrestin recruitment to beta2AR, cell-based reporter | Potency, µM (top dose mostly 46.1 µM), for inactives: at the top dose activation, most hits filed as activators | 330,000 compounds, 0.02% hits;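 note: potency is the fitted concentration of half-maximal effect; 0% = DMSO controls and full agonism = EC100 isoproterenol or metaproterenol; nearly all actives have a fitted effect of over 65% in size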
# * hit, by the source's call; ? = inconclusive; · = no result given; [ ] = another dose, or the depositor's remark. This is a sample that favours compounds with a hit; in the whole collection about 0.9% have one here. Unless noted, calls come from the whole dose curve; as a rule, active = well fitted curve in the direction sought with a large enough effect; inconclusive = small, poorly fitted or top-dose-only effect, or another doubt; inactive = no such curve, though single readings can be large; an effect the other way counts as inactive or inconclusive. Unless noted, % is set by controls: 0 for no effect and ±100 for the full control effect.
SMILES,Eya2 inh,L3MBTL1 block,Six1-Eya2 blk,CtBP-E1A blk,B2AR arrestin
COc1ccc(NC(=O)Cc2nnc(SCC(=O)NC3=NCCS3)n2C)cc1,-0.7%,·,1.3,-7.9,0.2%
O=C1C2C(C(=O)N1/N=C/c1cc([N+](=O)[O-])c(O)cc1O)C1C=CC2C12CC2 (stereo unspecified),20.6%,31.6µM*,-9.5,-23.2,-0.1%
CCOc1ccccc1-n1c(SCC(N)=O)nnc1-c1ccccc1,6.9%,-3.2%,3.3,3.9,-1.1%
O=C(N/N=C/c1ccc2c(c1)OCO2)c1ccc2c(c1)OCCO2,-0.1%,-3.6%,-17.2,-14.0,-0.1%
O=C1C(=O)c2cccnc2-c2ncccc21,·,·,-83.0*,-80.3*,·
Cc1ccc(NC(=O)C2CC(=O)N(c3ccccc3Cl)C2)cc1S(=O)(=O)N1CCOCC1 (stereo unspecified),·,·,-2.6,-15.4,·
NCC(=O)Nc1ccc(Cl)cc1C(=O)c1ccc[nH]1,-6.4%,?,-81.3*,·,-0.7%
Cc1cc(N/N=C/c2ccc(O)cc2)nc(NS(=O)(=O)c2ccccc2)n1,4.8%,31.6µM*,-73.0*,?,0.0%
CCN(CC(=O)Nc1ccc2c(c1)OCCO2)C(=O)c1ccc(C(F)(F)F)cc1,-6.0%,-3.5%,3.3,2.9,0.3%
COc1cc(NS(=O)(=O)c2ccc(C)cc2)c2ncccc2c1,-13.9%,8.8%,-71.7*,-78.8*,1.8%
CC(C)C(N)c1csc(Nc2ccc(C(F)(F)F)cn2)n1 (stereo unspecified),·,·,-21.0,?,·
CCOc1cc(N2CCOCC2)c(OCC)cc1NC(=O)C(C)C,0.4%,·,4.2,-4.5,-0.1%
COc1ccc(CCN2C(=O)CCC2(C)c2nnnn2Cc2ccccc2)cc1OC (stereo unspecified),·,·,6.0,-23.2,·
CCOc1ccc(/C=C(\C#N)C(=O)NCC2CCCO2)cc1OCC (stereo unspecified),1.3%,2.7%,-5.0,-65.6*,-1.3%
CCOc1cccc2sc(N3CCN(C(=O)c4ccc5ncsc5c4)CC3)nc12,4.4%,-1.6%,0.6,-14.4,0.0%
CCN(CC)S(=O)(=O)c1cccc(C(=O)N/N=C/c2ccc(O)c(O)c2O)c1,-3.5%,?,-90.7*,-93.5*,-0.1%
O=C(N/N=C/c1cc([N+](=O)[O-])ccc1O)C1C2CCCCC21 (stereo unspecified),2.0%,5.0%,·,·,-0.3%
CSS(=O)(=O)c1cccc2cccnc12,?,-8.3%,?,-70.1*,0.0%
Cc1cc(C)c2c(c1)NC(C(=O)O)C1CC=CC21 (stereo unspecified),-7.2%,5.01µM*,?,?,-0.3%
O=c1ccc2[n+]([O-])c3ccc(O)cc3oc-2c1,-11.1%,3.16µM*,-5.8,-4.6,-0.8%
COc1ccc2cc(CNCCOCCOCCNCc3ccc4cc(OC)ccc4c3)ccc2c1,·,·,3.5,-1.6,·
CN(C)c1ccc(CN2CCC(C(=O)NC(c3ccc(F)cc3)c3ccc4ccccc4n3)CC2)cc1 (stereo unspecified),·,·,-65.7*,?,·
COc1cc(/C=N/NC(=S)Nc2cccc(S(=O)(=O)N(C)C)c2)cc(OC)c1O,1.8%,-14.4%,-21.5,5.3,3.0%
COc1ccc(CN2CCC(C(=O)Nc3ccc(Oc4cccnc4)cc3)CC2)c(C)c1C,2.2%,·,-2.0,·,-0.7%
COC(=O)c1cn(NC(=O)c2cnccn2)c(=O)c2ccccc12,-15.1%,-27.9%,?,?,-1.2%
SMILES,Eya2 inh,L3MBTL1 block,Six1-Eya2 blk,CtBP-E1A blk,B2AR arrestin
Cc1cccc(C)c1NC(=O)COC(=O)/C=C/c1ccc(S(=O)(=O)N2CCOCC2)cc1,4.1%,41.2%,0.1,8.0,-0.3%
CCN(CC)S(=O)(=O)c1cccc(C(=O)N/N=C(\C)c2ccc(O)cc2O)c1,0.1%,14.1µM*,-66.5*,?,0.0%
CC/C(=N\Nc1ccccc1[N+](=O)[O-])c1ccc(O)cc1,-0.4%,25.1µM*,?,-71.4*,0.1%
Cc1cc(C(=O)N/N=C\c2cc(C(C)(C)C)ccc2O)n[nH]1,3.3%,·,?,-67.9*,0.4%
N#CCCN(/N=C/c1cccnc1)C1=NS(=O)(=O)c2ccccc21,18.0%,-2.2%,-18.2,-24.0,0.0%
Cc1ccc(S(=O)(=O)N2CCN(Cc3cc(=O)n4ccccc4n3)CC2)c(C)c1,-21.3%,-7.3%,-0.2,-7.6,0.1%
CCC(c1nnnn1-c1c(C)cccc1C)N1CCN(c2ccccn2)CC1 (stereo unspecified),·,·,-4.2,7.5,·
Cc1cccc(NC(=O)CNC(=O)c2cccc(-n3cccc3)c2)c1C,11.8%,3.55µM*,?,3.7,-0.8%
CCCCc1ccc(-c2nn[nH]n2)nc1,·,·,-81.4*,?,·
